Measured values published in PubChem BioAssay AID540364 (The Scripps Research Institute Molecular Screening Center, 2011).
The whole screen tested about 360,000 compounds, of which about 2,000 (0.56%) were called active. This is one part of a sample in which actives are shown more often than they occur. Values without a mark were called inactive.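 Rule for the calls: active = activation above the average of all compounds screened plus 3 SD, cutoff fixed separately per campaign (cut at about 7.5% in these data); inactive = the rest.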

Assay: FXN promoter activators, primary screen, cell-based, luciferase luminescence, HEK293 lucGAA850 (AID 540364);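 note: 0% = DMSO wells and 100% = 10 µM SAHA wells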
Conditions: HEK293 lucGAA850 FXN promoter luciferase reporter, 24 h; at 6 µM; active compounds read high; percent of 10 µM SAHA response

| Compound | activation |
| --- | --- |
| COc1ccc(NC(=O)CC2C(=O)OCC3CCCCN32)cc1Cl (configuration not stated) | 3.58% |
| O=C1[C@H]2[C@@H](c3ccc(C(F)(F)F)cc3)N[C@]3(CCCN(Cc4ccc(Cl)cc4)C3=O)[C@H]2C(=O)N1Cc1ccccc1 | -7.53% |
| O=C(CC1NCCc2ccccc21)Nc1cccc(Cl)c1 (configuration not stated) | 7.89% (active) |
| COc1ccc2cc(CCl)c(Cl)nc2c1 | 2.75% |
| Cn1c(=O)n(C)c2cc(S(=O)(=O)N3CCCc4ccccc43)ccc21 | 7.64% (active) |
| CCCOP(=O)(c1ccc(N(C)C)cc1)C(O)c1cc(OC)c(OC)c(OC)c1 (configuration not stated) | 0.98% |
| O=C(/C=C/Nc1ccccc1)c1cnc(-c2ccccc2)s1 | -1.96% |
| COc1ccccc1CCNC(=O)c1cnccn1 | 2.62% |
| CC(C)c1cc(C(=O)O)n[nH]1 | -1.31% |
| COc1ccc(-c2cc3nc(NCCOc4ccccc4)ccn3n2)cc1 | 0.64% |
| COc1ccc(CCNC(=O)C(=O)NCC2OCCN2S(=O)(=O)c2ccc(F)cc2)cc1OC (configuration not stated) | -0.5% |
| Cc1cc(=O)oc(C)c1C(=O)NCCN(C)Cc1ccccc1 | 1.1% |
| O=C(NCCCn1ccnc1)c1cc(Br)c(Br)s1 | 1.52% |
| Cc1ccc(C2C(C#N)C(C#N)N3CCCN23)cc1 (configuration not stated) | 3.84% |
| CSc1nc(N)c(C#N)c(-c2ccccc2Cl)c1C#N | 16.1% (active) |
| O=C(Nc1ccc(F)cc1)c1cc2c(s1)CCCC2 | 2.99% |
| CCOC(=O)C1Sc2[nH]c(=O)sc2C(c2ccc(Cl)cc2)C1C(=O)OCC (configuration not stated) | -10.5% |
| Nc1cccc(-c2cc(-c3ccccc3)nc(-c3cccc(N)c3)n2)c1 | 1.48% |
| Cc1ccc(OCc2nc(C#N)c(N3CCCC3)o2)cc1 | 1.46% |
| CCOC(=O)c1cc2c(=O)n3ccccc3nc2n(CC(C)C)c1=NC(=O)c1c(-c2c(F)cccc2Cl)noc1C | 8.16% (active) |
| CC1(Oc2ccccc2-c2ccno2)CCN(Cc2ccc(-c3ccccc3)o2)C1 (configuration not stated) | 1.3% |
| CCN(C[C@H]1N[C@@](CC)(C(=O)OC)[C@H]2C(=O)N(Cc3ccccc3)C(=O)[C@@H]12)S(=O)(=O)c1ccc(C(F)(F)F)cc1 | 15.9% (active) |
| CCOc1ccc(S(=O)(=O)N2CCN(C(=O)c3oc4ccccc4c3C)CC2)cc1 | 1.62% |
| COc1ccc(C2NC(=O)C(=O)/C2=C(\O)c2ccc(Cl)cc2)cc1OC (configuration not stated) | -0.36% |

| Compound | activation |
| --- | --- |
| CCOCCOCCC(C(=O)O)P(=O)(c1ccccc1)c1ccccc1 (configuration not stated) | -1.43% |
| Cc1ccc(C2Nc3cccc4cccc(c34)N2)cc1 | 14.9% (active) |
| Cc1ccc(C2NC(=S)NC3=C2N2CCC3CC2)cc1 (configuration not stated) | 1.46% |
| COc1cccc2cc(/C(C)=N/NC(=O)c3ccco3)oc12 | 3.55% |
| Cc1nnc(SCCCn2c(N3CCCCC3)nc3c2c(=O)[nH]c(=O)n3C)s1 | 3.13% |
| Cc1cccc(C(=O)Nc2nnc(S(=O)(=O)N3CCCCCC3)s2)c1 | -0.31% |
| CCN(CCN(C)C)C(=O)c1ccc2nc(C)c(N(C)C(=O)CCc3ccccc3)n2c1 | 0.72% |
| Cc1cccnc1CC(C)NC(=O)c1cc(COc2cncc(Cl)c2)on1 (configuration not stated) | 3.48% |
| CCc1noc(C)c1C(=O)N1CCN(S(=O)(=O)c2cccc(C(F)(F)F)c2)CC1 | -0.49% |
| CCOc1ccc(N2C(=O)CC(N(CCc3ccc(OC)c(OC)c3)C(=S)Nc3ccccc3)C2=O)cc1 (configuration not stated) | 8.9% (active) |
| Cc1cc(C)n2nc(C(=O)NC(C)(C)C)nc2n1 | -0.66% |
| O=C(CC1C(=O)NCCN1C(=O)c1ccc([N+](=O)[O-])cc1)Nc1cccc(Cl)c1 (configuration not stated) | 0.62% |
| Cc1ccc(C)c(NC(=O)c2ccc3nccnc3c2)c1 | -0.14% |
| Cc1c(Br)c([N+](=O)[O-])nn1C(C)C(=O)Nc1nccs1 (configuration not stated) | 1.64% |
| Cc1cc(OCc2cc(C(=O)NCc3cc(C(C)C)no3)no2)cc(C)c1Cl | 8.34% (active) |
| O=C(Nc1ccc(Cl)cn1)c1ccccc1-c1ccccc1 | 0.22% |
| CCc1c(-c2ccccc2)nc(N)c(C#N)c1-c1cccs1 | 3.81% |
| CSc1ccc(CN2CCC2(C)C(=O)NCc2ccccc2Br)cc1 (configuration not stated) | 0.95% |
| CC1(C)CC(=O)CC2(C1)NCC(c1ccccc1Cl)c1c2[nH]c2ccccc12 (configuration not stated) | -7.14% |
| COc1ccc(C(CNC(=O)c2cc3c(s2)CCCC3)N2CCOCC2)cc1 (configuration not stated) | 1.32% |
| CSCCC(NC(N)=O)C(=O)N(C)CC(=O)Nc1ccc(C)cc1 (configuration not stated) | 0.85% |
| CS(=O)(=O)c1ccc2nnn(OCC(=O)Nc3cccc(C#N)c3)c2c1 | -0.17% |
| O=C(NCc1ccco1)c1ccc(Cn2c(=O)c3sccc3n(Cc3ccc(F)cc3)c2=O)cc1 | 15.4% (active) |
